Measurements reported in PubChem BioAssay AID1159580 (chemical genetic matrix, 2015).
Where “and” joins values, the source holds several entries; their conditions need not be identical. Identical values can stand only once. In all, about 5,500 compounds went through this assay and about 2,000 (36%) were called active. Roughly 18% stayed inconclusive and do not appear here. Rule as the data show it: active = normalized growth mostly below about 0.91 (no sharp cut-off); inconclusive = no clear call, values can overlap the other calls; inactive = mostly above about 0.92. The list shows a part of the results.

Assay: chemical genetic growth profiling, strain panel (AID 1159580);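 also: tested at 20 µM; growth read once vehicle control cultures reached saturation at 30 °C; 1 = growth at the plate median or of vehicle wells; lower values mean less growth of the strain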
Settings: S. cerevisiae deletion strains, growth OD

Measured: normalized growth

S=C=NCc1ccccc1
active: locus YAL013W, strain DEP1, hits give low values 0.0579 | locus YAL021C, strain ccr4, hits give low values 0.661 | locus YAL026C, strain drs2, hits give low values 0.0761 | locus YAL030W, strain snc1, hits give low values 0.0648 | locus YBL061C, strain skt5, hits give low values 0.079 | locus YBR009C, strain hhf1, hits give low values 0.0753 | locus YBR021W, strain FUR4, hits give low values 0.17 | locus YBR023C, strain chs3, hits give low values 0.0813 | locus YBR171W, strain sec66, hits give low values 0.117 | locus YBR229C, strain ROT2, hits give low values 0.0461 | locus YBR231C, strain swc5, hits give low values 0.0718 | locus YBR279W, strain paf1, hits give low values 0.0918 | locus YCL011C, strain gbp2, hits give low values 0.0749 | locus YCL016C, strain dcc1, hits give low values 0.0958 | locus YCL029C, strain bik1, hits give low values 0.0592 | locus YCL061C, strain MRC1, hits give low values 0.0833 | locus YCL069W, strain vba3, hits give low values 0.0787 | locus YCR088W, strain abp1, hits give low values 0.069 | locus YDL005C, strain med2, hits give low values 0.583 | locus YDL035C, strain GPR1, hits give low values 0.0548 | locus YDL040C, strain nat1, hits give low values 0.139 | locus YDL074C, strain BRE1, hits give low values 0.0981 | locus YDL101C, strain DUN1, hits give low values 0.0649 | locus YDL134C, strain PPH21, hits give low values 0.0517 | locus YDL185W, strain tfp1, hits give low values 0.0574 | locus YDL192W, strain arf1, hits give low values 0.0627 | locus YDR001C, strain nth1, hits give low values 0.07 | locus YDR069C, strain doa4, hits give low values 0.143 | locus YDR101C, strain arx1, hits give low values 0.0574 | locus YDR137W, strain rgp1, hits give low values 0.616 | locus YDR150W, strain NUM1, hits give low values 0.0586 | locus YDR159W, strain sac3, hits give low values 0.275 | locus YDR162C, strain NBP2, hits give low values 0.0541 | locus YDR195W, strain ref2 0.187 | locus YDR297W, strain sur2, hits give low values 0.068 | locus YDR318W, strain mcm21, hits give low values 0.0636 | locus YDR334W, strain swr1, hits give low values 0.0851 | locus YDR335W, strain msn5, hits give low values 0.0739 | locus YDR388W, hits give low values 0.061 | locus YDR392W, strain spt3, hits give low values 0.112 | locus YDR502C, strain sam2, hits give low values 0.0605 | locus YEL003W, strain gim4, hits give low values 0.0605 | locus YEL037C, strain rad23, hits give low values 0.178 | locus YEL061C, strain CIN8 (second series), hits give low values 0.0786 | locus YEL061C, strain CIN8, hits give low values 0.05 | locus YER015W, strain faa2, hits give low values 0.0762 | locus YER016W, strain bim1, hits give low values 0.081 | locus YER110C, hits give low values 0.0778 | locus YER111C, strain swi4, hits give low values 0.0829 | locus YER155C, strain BEM2 (second series), hits give low values 0.0957 | locus YER155C, strain BEM2, hits give low values 0.0627 | locus YER167W, strain BCK2, hits give low values 0.0526 | locus YFR010W, strain ubp6, hits give low values 0.136 | locus YGL078C, strain dbp3, hits give low values 0.0565 | locus YGL086W, strain mad1, hits give low values 0.0589 | locus YGL167C, strain pmr1, hits give low values 0.393 | locus YGL173C, strain kem1, hits give low values 0.214 | locus YGL227W, strain vid30, hits give low values 0.072 | locus YGL240W, strain doc1, hits give low values 0.203 | locus YGL248W, strain PDE1, hits give low values 0.0468 | locus YGL253W, strain hxk2, hits give low values 0.0793 | locus YGR078C, strain PAC10, hits give low values 0.0557 | locus YGR135W, strain pre9, hits give low values 0.066 | locus YGR229C, strain SMI1, hits give low values 0.0658 | locus YGR252W, strain gcn5, hits give low values 0.176 | locus YHR013C, strain ard1, hits give low values 0.175 | locus YHR027C, strain rpn1, hits give low values 0.103 | locus YHR030C, strain SLT2, hits give low values 0.0491 and 0.174 | locus YHR079C, strain IRE1 (second series), hits give low values 0.0547 | locus YHR079C, strain IRE1, hits give low values 0.181 | locus YHR094C, strain hxt1, hits give low values 0.0577 | locus YHR129C, strain ARP1, hits give low values 0.0553 | locus YHR142W, strain chs7, hits give low values 0.0817 | locus YHR200W, strain rpn10, hits give low values 0.0598 | locus YIL066C, strain RNR3, hits give low values 0.0519 | locus YIL073C, strain SPO22, hits give low values 0.132 | locus YIL125W, strain kgd1, hits give low values 0.0561 | locus YIR030C, strain dcg1, hits give low values 0.0588 | locus YJL092W, strain hpr5, hits give low values 0.08 | locus YJL095W, strain BCK1 (second series), hits give low values 0.0601 | locus YJL095W, strain BCK1, hits give low values 0.0573 and 0.268 | locus YJL115W, strain asf1, hits give low values 0.123 | locus YJL129C, strain trk1, hits give low values 0.257 | locus YJL134W, strain LCB3, hits give low values 0.0484 | locus YJL154C, strain vps35, hits give low values 0.165 | locus YJL164C, strain tpk1, hits give low values 0.0744 | locus YJL166W, strain qcr8, hits give low values 0.0848 | locus YJL168C, strain set2, hits give low values 0.0599 | locus YJL187C, strain SWE1 (second series), hits give low values 0.0487 | locus YJL187C, strain SWE1, hits give low values 0.0904 | locus YJR043C, strain POL32, hits give low values 0.0693 | locus YJR066W, strain TOR1, hits give low values 0.735
